From PubChem
Compounds with a hit are over-represented: about 8.3% of the library has one in this group of screens.
Chronic BCR inh: chronic active BCR signaling inhibition; ABC-DLBCL IkBa-CBG/CBR reporter, luminescence ratio, 4 h; Potency, µM (highest dose often 46.1 µM), inactives show top-dose activity change, negative = inhibition, actives largely listed as inhibitors; 340,000 compounds, 0.05% hits; AID 493014; active = well fitted inhibition curve with a large enough effect in the signal ratio, with a control signal flat, not every such curve was filed as active; inconclusive = small, poorly fitted or top-dose-only effect, or effect the other way, or a change in a side signal; the % refers to the signal ratio;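 also: potency is read from the fitted curve at half-maximal effect; plate controls were basal doxycycline-induced cells for no effect and cells given 10 µM MG132 for full effect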
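Cell line TMD8 (human ABC DLBCL), stably expressing tet-inducible CBG68-IkBa fusion and CBR; IMDM/0.5% FBS; cpd up to 46 uM; dox induction, 4 h, 37C/5% CO2; dual luminescence; green/red ratio; MG132 control.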
RORg inh: inhibitors of mouse ROR gamma transcriptional activity; Drosophila S2 Gal4-RORgamma UAS-luciferase reporter, 20 h; Potency, µM (titrated, usually from 53.6 µM), for the others: at the top dose activity change, negative = inhibition, actives largely listed as inhibitors; 310,000 compounds, 5.4% hits; AID 2551; also: potency is read from the fitted curve at half-maximal effect; % is scaled to controls: 0 for no effect and ±100 for the full control effect; nearly all actives have a fitted effect of over 60% in size
Target sequence (P51450 whole entry, looked up, the tested form may be a part): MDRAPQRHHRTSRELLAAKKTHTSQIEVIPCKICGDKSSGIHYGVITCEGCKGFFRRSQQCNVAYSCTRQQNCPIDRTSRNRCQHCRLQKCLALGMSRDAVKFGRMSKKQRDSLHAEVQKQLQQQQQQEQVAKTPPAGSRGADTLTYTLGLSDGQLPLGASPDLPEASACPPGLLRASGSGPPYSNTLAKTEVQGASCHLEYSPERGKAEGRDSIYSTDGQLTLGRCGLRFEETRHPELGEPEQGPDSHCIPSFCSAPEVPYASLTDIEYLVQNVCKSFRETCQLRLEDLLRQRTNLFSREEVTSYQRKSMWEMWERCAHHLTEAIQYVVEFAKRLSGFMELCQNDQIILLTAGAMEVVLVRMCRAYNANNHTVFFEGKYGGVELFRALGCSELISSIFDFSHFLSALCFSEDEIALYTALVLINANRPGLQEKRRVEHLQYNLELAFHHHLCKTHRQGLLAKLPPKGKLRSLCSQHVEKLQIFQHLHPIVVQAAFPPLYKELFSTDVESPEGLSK
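Using a luciferase readout, inhibitors were identified by reduced reporter activity in Drosophila cells coexpressing a copper-inducible Gal4–ROR gamma fusion and UAS-driven Photinus luciferase, incubated 20 hr after 700 uM copper sulfate.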
Gal4-VP16 FLuc: Gal4-VP16 reporter inhibition counter-screen; 310,000 compounds, 3.5% hits; AID 2546; Potency, µM (doses to about 53.6 µM), inactives show at the highest dose activity, negative = inhibition, hits mostly inhibitors; Drosophila S2 Gal4-VP16 UAS-luciferase, luminescence, 20 h;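 also: Gal4-VP16 expression switched on by copper sulfate through the metallothionein promoter; potency is read from the fitted curve at half-maximal effect; % is scaled to controls: 0 for no effect and ±100 for the full control effect; nearly all actives have a fitted effect of over 50% in size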
SW480 rerep: DNA re-replication induction in SW480 cells; AID 624297; 340,000 compounds, 1.8% hits; Potency, µM (top dose mostly 46.1 µM), for the others: at the highest dose re-replication activation, most hits filed as activators; SW480 DNA re-replication, Hoechst DNA content imaging, 48 h; also: potency is read from the fitted curve at half-maximal effect; % of control where 0% means no effect; nearly all actives have a fitted effect of over 55% in size
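Quantitative HTS format with DMSO vehicle controls; 48 hr drug incubation at 37 C, then 40 min Hoechst staining and scanning imager measurement at 405 nm excitation.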
MCF10A rerep: inducers of DNA re-replication in MCF 10A breast cells; MCF 10A DNA re-replication, Hoechst nuclear intensity, 48 h; Potency, µM (highest dose often 46.1 µM), for inactives: top-dose activity, positive = re-replication, hits mostly activators; 350,000 compounds, 2.9% hits; also: potency is read from the fitted curve at half-maximal effect; % of control where 0% means no effect; nearly all actives have a fitted effect of over 50% in size
Giardia kill: kills Giardia lamblia | Giardia lamblia trophozoite viability | activity change, % at 7.66 µM, hits read low | 340,000 compounds, 0.15% hits | AID 540267; in the data active = activity change below about -80%; inconclusive = between about -30% and that limit;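 also: parasites exposed to compound for two days anaerobically before the ATP read; % is scaled to controls: 0 for no effect and ±100 for the full control effect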
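Trophozoite viability was measured as ATP-dependent luminescence, read 15-30 min after reagent addition. Before that, parasites at 100 cells/well were exposed to compounds for 48 h, anaerobically, at 37 deg C.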
Active calls of the source: *; [ ] = remark or other dose. Unless noted, calls follow the shape of the dose curve; as a rule, active = well fitted curve in the direction sought with a large enough effect; inconclusive = small, poorly fitted or top-dose-only effect, or another doubt; inactive = no such curve, though single readings can be large; an effect the other way counts as inactive or inconclusive.

O=C(NC(=S)Nc1ccccc1N1CCCCC1)c1ccc(-c2cccc([N+](=O)[O-])c2)o1 was read as Chronic BCR inh 20.7%, RORg inh 0.501µM*, Gal4-VP16 FLuc 2.24µM*, SW480 rerep -29.9%, MCF10A rerep 3.5% and Giardia kill 3.8.
Screening COc1ccc(-c2cc(C(=O)OCC(=O)c3cccc([N+](=O)[O-])c3)c3cc(C)ccc3n2)cc1 returned Chronic BCR inh -1.5%, RORg inh -2.1%, Gal4-VP16 FLuc -2.6%, SW480 rerep 0.0%, MCF10A rerep 18.4µM* and Giardia kill 17.2.
For Cc1ccc(Cn2c(=N)n(CC(=O)c3ccc([N+](=O)[O-])cc3)c3ccccc32)cc1 the results were Chronic BCR inh 1.3%, RORg inh inconclusive, Gal4-VP16 FLuc -15.8%, SW480 rerep inconclusive, MCF10A rerep 9.2µM* and Giardia kill -10.2.
`NNc1nc(-c2ccccc2)cc(-c2ccccc2)n1` gave Chronic BCR inh inconclusive, RORg inh 4.47µM*, Gal4-VP16 FLuc -9.0%, SW480 rerep -36.0%, MCF10A rerep 6.3% and Giardia kill -7.4.
Screening S=c1[nH]nc(C2CCCCC2)n1/N=C/c1ccncc1 returned Chronic BCR inh 11.8%, RORg inh inconclusive, Gal4-VP16 FLuc -13.9%, SW480 rerep 0.7%, MCF10A rerep inconclusive and Giardia kill 14.0.
`CCCCCNC(=O)CCn1c(=O)[nH]c2ccccc2c1=O` gave Chronic BCR inh 9.9%.
Screening COc1ccccc1C(=O)C(=O)c1ccccc1OC returned SW480 rerep -6.2%, MCF10A rerep -18.5% and Giardia kill 11.2.
O=C1N=C(N2CCOCC2)S/C1=C\c1ccc(-c2ccccc2Cl)o1 was read as Chronic BCR inh 1.4%, RORg inh 9.4%[10 µM], Gal4-VP16 FLuc -0.3%, SW480 rerep 13µM*, MCF10A rerep 2.91µM* and Giardia kill 24.1.
For COc1ccccc1/C=C/C=N/NC(=O)Cc1cccs1 the results were Chronic BCR inh inconclusive, RORg inh 10µM*, Gal4-VP16 FLuc inconclusive, SW480 rerep -0.9%, MCF10A rerep 0.4% and Giardia kill -4.4.
`O=C(Nc1ccc(Cl)c(S(=O)(=O)N2CCCC2)c1)c1nn(CCO)c(=O)c2ccccc12` gave Chronic BCR inh 0.4%, SW480 rerep -3.2%, MCF10A rerep inconclusive and Giardia kill 15.7.
Screening CCc1nc(SCC(=O)O)c(C#N)cc1C returned Chronic BCR inh 0.3%, RORg inh 8.0%, Gal4-VP16 FLuc -6.2%, SW480 rerep -22.1%, MCF10A rerep -0.9% and Giardia kill -7.2.
Cc1ccc(SCCNC(=S)Nc2ccc(C)cc2C)cc1 was read as Chronic BCR inh 0.1%, RORg inh 3.55µM*, Gal4-VP16 FLuc 7.94µM*, SW480 rerep 17.4%, MCF10A rerep inconclusive and Giardia kill 15.4.
`O=C(NC(=O)c1ccccc1O)c1ccc2c(c1)CCO2` gave Chronic BCR inh inconclusive, RORg inh 5.01µM*, Gal4-VP16 FLuc inconclusive, SW480 rerep -57.4%, MCF10A rerep 0.0% and Giardia kill inconclusive.
CCC(C)(C)C1CCc2[nH]nc(C(=O)N/N=C(\C)c3ccco3)c2C1 (stereo not drawn) was read as Chronic BCR inh -16.4%, RORg inh inconclusive, Gal4-VP16 FLuc inconclusive, SW480 rerep 25.7%, MCF10A rerep inconclusive and Giardia kill -0.3.
`COc1cc(Cl)c(C)cc1NC(=O)Cc1cccs1` gave Chronic BCR inh 8.7%, RORg inh 30.5%, Gal4-VP16 FLuc -8.9%, SW480 rerep -36.5%, MCF10A rerep -0.8% and Giardia kill 1.9.
`Cc1sc(NC(=O)C2C3CCC(O3)C2C(=O)O)nc1-c1ccc(CC(C)C)cc1` (stereo not drawn) gave Chronic BCR inh inconclusive, RORg inh -30.2%, Gal4-VP16 FLuc -4.9%, SW480 rerep 12.3%, MCF10A rerep inconclusive and Giardia kill -6.1.
COc1cc(C(C[N+](=O)[O-])c2c(-c3ccccc3)cc3ccccn23)cc(OC)c1OC (stereo not drawn) was read as Chronic BCR inh inconclusive, RORg inh inconclusive, Gal4-VP16 FLuc inconclusive, SW480 rerep 11.6µM*, MCF10A rerep inconclusive and Giardia kill -4.7.
For CC(C)OCCCNC(=S)Nc1ccc(S(N)(=O)=O)cc1 the results were Chronic BCR inh inconclusive, RORg inh 8.0%, Gal4-VP16 FLuc 35.5µM*, SW480 rerep -0.4%, MCF10A rerep 0.0% and Giardia kill 5.3.
Screening O=C1N(c2ccccc2C(F)(F)F)O[C@]1(c1ccccc1)C1CCCC1 returned Chronic BCR inh 3.1%, SW480 rerep inconclusive, MCF10A rerep 18.4µM* and Giardia kill 0.9.
For O=C(COC(=O)c1cc[n+]([O-])cc1)Nc1cccc(Br)c1 the results were Chronic BCR inh -5.8%, SW480 rerep inconclusive, MCF10A rerep -18.6% and Giardia kill 33.1.
For CCOc1ccc(S(=O)(=O)N2CCN(c3ccc(C)cc3C)CC2)cc1 the results were Chronic BCR inh 18.5%, RORg inh inconclusive, Gal4-VP16 FLuc -6.9%, SW480 rerep -7.2%, MCF10A rerep -0.8% and Giardia kill 3.9.
Screening Cn1c(SCC(=O)NCC2CCCO2)ncc(C(=O)Nc2ccc(Cl)cc2)c1=O (stereo not drawn) returned Chronic BCR inh 5.3%, SW480 rerep 4.61µM*, MCF10A rerep 18.4µM* and Giardia kill -26.8.
Cn1cc(C(=O)c2ccc(Cl)cc2Cl)cc1C(=O)O was read as Chronic BCR inh 7.8%, RORg inh 15.7%, Gal4-VP16 FLuc 2.2%, SW480 rerep -0.2%, MCF10A rerep -2.3% and Giardia kill -8.8.
Cc1ccc(NC(=S)NCCN2CCOCC2)cc1C was read as Chronic BCR inh 0.1%, RORg inh 11.2µM*, Gal4-VP16 FLuc -5.9%, SW480 rerep -19.7%, MCF10A rerep -0.3% and Giardia kill 15.8.
CCCCn1c(NC(=O)c2ccc(Br)o2)c(S(=O)(=O)c2ccccc2)c2nc3ccccc3nc21 was read as Chronic BCR inh 0.2%, RORg inh -20.8%, Gal4-VP16 FLuc -10.5%, SW480 rerep inconclusive, MCF10A rerep 17.8µM* and Giardia kill -9.0.
`Cc1ccc(C(=O)NNC2=NCCC2)cc1` gave Chronic BCR inh -1.9%, RORg inh 10µM*, Gal4-VP16 FLuc 17.8µM*, SW480 rerep 6.3%, MCF10A rerep 2.3% and Giardia kill 6.8.
